Assay outcomes (PubChem)
AI-2 QS modul: Vibrio harveyi AI-2 quorum sensing modulation. Vibrio harveyi JMH597 AI-2 luminescence/OD600 ratio, 9 h; stronger effect = lower value; strain lacks LuxN and CqsS sensors; 0 = neutral-control median. activity change, % at 7.5 µM. hit rate 0.4% among 300,000; in the data active means activity change below about -75%, passing the limit was not always enough; inconclusive means no clear call, values can overlap the other calls;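 further: luminescence divided by OD600 gain over 9 h not by final OD600 alone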
PREPL inhibitor: human PREPL enzyme inhibition | Q4J6C6 | hit rate 0.68% among 320,000 | inhibition, % at 5.96 µM | recombinant PREPL, fluorescence polarization activity-based probe;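 further: 0% = enzyme with DMSO and 100% = wells lacking enzyme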
Target sequence (Q4J6C6 whole entry, looked up): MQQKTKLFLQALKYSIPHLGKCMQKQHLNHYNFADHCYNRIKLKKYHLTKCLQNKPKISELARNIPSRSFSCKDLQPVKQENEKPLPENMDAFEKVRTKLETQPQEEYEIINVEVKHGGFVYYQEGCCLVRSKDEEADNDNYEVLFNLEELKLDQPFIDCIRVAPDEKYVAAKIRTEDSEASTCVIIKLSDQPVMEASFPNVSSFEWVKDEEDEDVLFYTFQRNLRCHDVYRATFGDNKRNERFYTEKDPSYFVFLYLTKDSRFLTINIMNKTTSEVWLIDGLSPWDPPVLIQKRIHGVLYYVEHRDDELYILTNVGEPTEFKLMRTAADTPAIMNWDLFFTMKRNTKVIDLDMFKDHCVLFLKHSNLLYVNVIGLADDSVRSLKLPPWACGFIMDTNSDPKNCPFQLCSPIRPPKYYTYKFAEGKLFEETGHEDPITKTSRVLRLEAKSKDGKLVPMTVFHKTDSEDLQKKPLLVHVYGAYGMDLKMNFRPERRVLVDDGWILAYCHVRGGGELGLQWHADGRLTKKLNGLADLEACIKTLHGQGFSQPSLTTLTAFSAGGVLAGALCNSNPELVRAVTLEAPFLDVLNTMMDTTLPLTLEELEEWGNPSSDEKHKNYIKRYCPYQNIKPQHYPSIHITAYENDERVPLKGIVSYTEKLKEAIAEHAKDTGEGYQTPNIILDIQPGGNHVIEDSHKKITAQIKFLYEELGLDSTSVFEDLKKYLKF
ALR inh: human ALR oxidase inhibition via reduced H2O2 | hit rate 3.8% among 290,000 | purified ALR, DTT oxidation, H2O2 HRP-luminol luminescence | inhibition, % (no concentration beside the values) | P55789 | AID 485317;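 active means mean replicate inhibition above about 79%, with every replicate also reaching it, limit read from the data; inconclusive means only one of the two criteria met; inactive means mean below limit and not every replicate reaching it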
CHT inh: inhibitors of human choline transporter CHT; Q9GZV3; CHT-expressing cells, membrane potential dye, choline response; stronger effect = lower value; B-score at 10 µM; hit rate 0.86% among 310,000; AID 488975;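 active means B-score over 3 SD under the library average, and starting fluorescence ratio not unusually high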;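 further: choline stimulus applied at its EC90 after an EC20 pre-addition; B-score computed on integrated fluorescence ratio after choline addition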
CHT PAM: allosterically activates the human high affinity choline transporter; B-score at 10 µM; CHT-expressing cells, membrane potential dye, choline EC20; stronger effect = higher value; LV-AA mutant CHT in HEK293 cells; AID 488977; hit rate 0.49% among 310,000;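 active means initial fluorescence not abnormally high and integrated response B-score, plate-corrected, over 3 SD above library mean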
PREPL inh cf: confirmation of human PREPL enzyme inhibitors; shares compounds with PREPL inhibitor; recombinant PREPL, fluorescence polarization activity probe; inhibition, % at 5.96 µM; hit rate 67% among 2,000;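 further: 0% = protein with DMSO and 100% = wells lacking protein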
* = called active by the depositor; i = inactive; ? = inconclusive; / = not tested or not shown. The list is not random: actives were taken first. Their share in the collection is about 5%. Unless noted, no stated cut-off is given here; in the data, active means inhibition above about 43%; inactive means the rest.

SMILES	AI-2 QS modul	PREPL inhibitor	ALR inh	CHT inh	CHT PAM	PREPL inh cf
O=C(CCn1c(=O)oc2ccccc21)N1CCN(c2ccccc2F)CC1	0	62*	-7	i	i	8
O=C(Nc1ccc(CN2CCOCC2)cc1)c1cc2ccccc2o1	5	2	-8	i	i	/
O=c1oc(-c2ccc(O)c(O)c2)cc2cccc(O)c12	/	67*	/	/	/	38
CC(C)(C)[C@H]1C=C(C(=O)N2CCN(Cc3ccc4c(c3)OCO4)CC2)O[C@@H](OCCCCO)C1	7	44*	-7	i	i	43
O=C1C(=O)c2ccc(-c3ccccc3)cc2-c2ccccc21	39	13	-21	i	i	/
Cc1cc(C(=O)COc2cccc3cccnc23)c(C)n1C	25	65*	-25	i	i	10
O=C(O)c1ccccc1NS(=O)(=O)c1ccc(NN=Cc2ccccc2F)c([N+](=O)[O-])c1	/	55*	11	/	/	56*
Cc1ccc(-c2nc(CS(=O)(=O)CC(=O)NCCCN(Cc3ccccc3)C(C)C)c(C)o2)cc1	10	25	-3	i	i	/
O=C1c2ccccc2C(=O)N1CC1CCCO1 (stereo unspecified)	3	-13	1	i	i	/
Cc1nnc(N/N=C/c2cccc(OCc3ccc(Cl)c(Cl)c3)c2)n1N	13	73*	-9	i	i	65*
CN1CCN(C(=O)C2=C[C@@H](c3ccccc3)C[C@@H](OCc3ccc(CO)cc3)O2)CC1	-2	46*	-3	i	i	49*
Cc1ccc(Nc2nc3ccccc3s2)cc1	15	18	/	i	i	/
O=[N+]([O-])c1cccc(C(=Nc2ccccc2)NO)c1	-33	1	60	i	i	/
C[C@H](CO)N1C[C@H](C)[C@H](CN(C)Cc2ccccc2)Oc2c(NC(=O)Nc3ccc(F)cc3)cccc2C1=O	/	53*	-1	/	/	55*
CCOc1ccc(NC(=S)Nc2ccc3nsnc3c2)cc1	14	44*	14	i	i	13
C=CCOc1ccc(C=NNc2ccc(S(=O)(=O)Nc3ccccc3C(=O)O)cc2[N+](=O)[O-])cc1OC	/	62*	90*	/	/	36
O=C(C[C@@H]1C/C=C\C[C@@H](Cc2ccc(F)cc2)C(=O)OC[C@@H]2CCCN2C1=O)N[C@H](CO)Cc1ccccc1	/	48*	-22	/	/	54*
O=C(N/N=C/c1c[nH]c2ccccc12)c1cc(-c2ccc(-c3ccccc3)cc2)n[nH]1	15	14	-8	i	i	/
COc1ccc(-n2nc(C(=O)NCC(=O)NCCCN3CCOCC3)c3ccccc3c2=O)c(OC)c1	14	6	7	i	i	/
CCO[C@H]1OC(C(=O)N2CCCCCCC2)=C[C@@H](C)[C@@H]1CCCO	5	9	-5	i	i	/
CC(=O)Oc1cc2cccc(OC(C)=O)c(=O)c2c(OC(C)=O)c1OC(C)=O	-18	63*	99*	i	i	35
COCCCNC(=S)N1CCN(C)CC1	17	2	-2	i	i	/
O=C(CN1CC[n+]2c(-c3cccs3)csc21)c1ccc(-c2ccccc2)cc1	35	46*	51	i	i	42
CCOc1ccc(C=NNc2ccc(S(=O)(=O)Nc3ccccc3C(=O)O)cc2[N+](=O)[O-])cc1	/	65*	5	/	/	69*
O=C(CN1N=C(c2ccccc2)CCC1=O)NCc1ccco1	19	1	-2	i	i	/
SMILES	AI-2 QS modul	PREPL inhibitor	ALR inh	CHT inh	CHT PAM	PREPL inh cf
CC(=O)OCCCNc1cc(Sc2nc3ccccc3s2)c2nonc2c1[N+](=O)[O-]	-7	25	-26	i	i	/
CCOc1ccc(OCCOC(=O)CNC(=O)c2ccc(Cl)cc2Cl)cc1	2	1	-12	i	i	/
NC(=O)[C@H]1CC2(CC(c3cccc(NC(=O)COc4ccc(Cl)cc4)c3)=NO2)CN1C(=O)Cc1ccc([N+](=O)[O-])cc1 (stereo partly specified)	16	49*	-1	i	i	50*
COc1ccc(/C=N/OCC(=O)Nc2ccc3c(c2)OCO3)c(OC)c1	63	-5	-14	i	i	/
O=C(C[n+]1ccccc1)c1ccc(Cl)cc1	15	2	5	i	i	/
O=C(NC(=S)Nc1nc(-c2ccc(Br)cc2)cs1)c1ccco1	21	-5	7	i	i	/
CSC(=NC#N)N1CCN(c2c(C)cccc2C)CC1	12	11	-3	i	i	/
O=C(C1=C[C@H](c2ccc3c(c2)OCO3)C[C@H](OCc2ccc(CO)cc2)O1)N1CCCCCCC1	7	25	-13	i	i	/
O=C(C1=C[C@H](c2ccc(C(F)(F)F)cc2)C[C@H](OCc2ccc(CO)cc2)O1)N1CCN(Cc2ccc3c(c2)OCO3)CC1	19	46*	-9	i	i	44*
Cc1[nH]c2ccccc2c1/C=C/c1nc2ccccc2c(=O)n1CCO	13	29	-4	i	i	/
COc1ccc(S(=O)(=O)N2CCOCC2)cc1C(=O)N1CCCCC1	24	12	1	i	i	/
CCCn1c2ccccc2c2cnn(CC(=O)NC3CCC(C)CC3)c(=O)c21 (stereo unspecified)	15	6	1	i	i	/
COc1ccc(OC)c(S(=O)(=O)N/N=C(/C)c2ccc3c(c2)OCO3)c1	12	/	9	i	i	/
O=C(Cc1ccccc1)Nc1ccc(N2CCCCC2)cc1	6	13	6	i	i	/
C[C@@H]1O[C@@H](Oc2c(-c3cc(O)c(O)c(O)c3)oc3cc(O)cc(O)c3c2=O)[C@H](O)[C@H](O)[C@H]1O	10	48*	99*	i	i	20
Cc1ccc(C)c(-c2nn(-c3cc(N4CCN(CCO)CC4)ccc3[N+](=O)[O-])c(=O)c3ccccc23)c1	-5	62*	-6	i	i	57*
C[C@@H]1CN([C@H](C)CO)C(=O)c2cccc(NS(=O)(=O)c3ccccc3)c2O[C@H]1CN(C)C	/	10	/	/	/	/
CC(=O)c1ccc(OCc2cc(C(=O)NCCn3nc(C)cc3C)no2)cc1	1	16	0	i	i	/
COc1cc(N=Nc2cccc(S(N)(=O)=O)c2)c2ccccc2c1N	13	61*	13	i	i	59*
CCCOc1ccc(C(=O)NNC(=S)NC(C)=O)cc1	?	14	31	i	i	/
COc1ccccc1N(C)S(=O)(=O)c1ccc(C(=O)Nc2cccc(Br)c2)cc1	/	-10	-7	/	/	/
N#CC(C#N)=CNc1cccnc1	4	-9	2	i	i	/
CN(Cc1ccco1)c1ncnc2ccc(-c3ccccc3Cl)cc12	/	45*	-3	/	/	20
O=C(O)c1ccc(Cl)c(NC(=O)C2CCCN2S(=O)(=O)c2cccc3nsnc23)c1 (stereo unspecified)	24	69*	-13	i	i	0
